Measured values: PubChem BioAssay (NCATS)
“And” between values parts separate entries of the source, which are not always exact repeats. Equal entries are not always repeated. Inconclusive results are not listed. The source made the active and inactive calls. Calls come from the whole dose curve.

Assay: qHTS Assay for Lipid Storage Modulators (AID 1519); for activity change, negative = inhibition: % is set by controls: 0 for no effect and ±100 for the full control effect
Settings: Drosophila S3 cells, BODIPY lipid droplet/cell ratio, laser cytometry, cells loaded with oleic acid
Excerpt: NIH Molecular Libraries Probe Production Centers Network [MLPCN]
NIH Chemical Genomics Center [NCGC]
Assay Submitter (PI): Beller, Mathias; Max-Planck-Institut fur Biophysikalische Chemie
NCGC Assay Overview: Storing lipids as a reservoir for energy or the anabolism of elementary metabolites is a common feature of probably all cells and is conserved from bacteria to humans. The universal cellular lipid storage organelle is the so-called lipid storage droplet (LD). Although ubiquitous, LDs share a simple structure composed of a hydrophobic core that harbors the storage lipids, which is shielded by a droplet-specific phospholipid monolayer to which proteins are attached. The current model of LD biogenesis involves an incorporation of the lipid core into the membrane leaflets of the endoplasmic reticulum (ER) followed by a subsequent budding-like maturation of a LD, which ultimately pinches off. Once released, LD volume can increase by localized lipogenesis or fusion of existing droplets. Storage lipids are re-mobilized enzymatically by lipase activity. Lipase regulation in the adipocyte is heavily studied and involves multiple components including catecholamine signaling, the LD-associated proteins Perilipin and comparative gene identification-58 (CGI-58) and at least two lipases named hormone sensitive lipase (HSL) and adipocyte triglyceride lipase (ATGL). LD regulation outside of the adipocyte is poorly understood and only few components are known. However, there is an urgent need to learn more about ectopic fat depots as mislocalized storage of lipids, for example in the liver or muscle, is an eminent health problem associated with insulin resistance or the metabolic syndrome. We developed a laser-scanning cytometer assay to enable 1,536-well screening and combined the results of the small molecules screen with an RNAi database based on lipid storage.
NCGC Assay Protocol Summary:
We dispensed 4 uL of cells at 1.25 x 10^6 cells/mL into LoBase Aurora COC 1,536-well plates (black walled, clear bottom) with a bottle-valve solenoid-based dispenser (Aurora) to obtain 5,000 cells/well. Triacsin C (Sigma-Aldrich T-4540), an inhibitor of long-chain fatty acyl CoA synthetase that blocks synthesis of triglycerides, was used as a positive control for lipid under-storage. A total of 23 nL of compound solution of different concentrations were transferred to the assay plates using a Kalypsys pin tool equipped with a 1,536-pin array containing 10-nL slotted pins (FP1S10, 0.457-mm diameter, 50.8 mm long; V&P Scientific). One microliter of oleic acid (400 uM) was added, and the plate was lidded with stainless steel rubber gasket lined lids containing pinholes. […] Fluorescence was detected by excitation of the fluorophores with a 488-nm laser on an Acumen Explorer (TTP Lab Tech). The total intensity in channel 1 (500-530 nm) reflected lipid droplet accumulation. […] The ratio of the total intensity in PMT channel 1 over total intensity of channel 3 was also calculated. Percent activity was computed relative to an internal control (100% inhibited lipid droplet deposition due to the presence of 20 uM Triacsin C), which was added to 32 wells/plate.

[1] = measured here: cell count channel max response
[2] = measured here: lipid channel max response

Row | SMILES | activity change, negative = inhibition (at 25.7 µM (top of the series)) | max response [1] | max response [2] | activity change, negative = inhibition (at 57.5 µM (top of the series))
1 | C#CCN(C)CCCOc1ccc(Cl)cc1Cl | -0.841% (inactive) | -6.58% | -5.76% | –
2 | CCCC(C(=O)OCCN(CC)CC)(c1ccccc1)c1ccccc1 | -1.67% (inactive) | -3.68% and -8.12% and 19.2% | -5.52% and -10.9% and 21.5% | -2.92% (inactive) and 2.44% (inactive)
3 | CC(C)(Oc1ccc(CCNC(=O)c2ccc(Cl)cc2)cc1)C(=O)O | -0.881% (inactive) | -0.576% | -0.58% | –
4 | CCCCNc1c(C(=O)OCC)c(C)nc2c1cnn2CC | -0.42% (inactive) | -19.5% and -31.7% | -18.5% and -43.9% | -16.8% (inactive)
5 | c1cnc(N2CCN(Cc3ccc4c(c3)OCO4)CC2)nc1 | 3.16% (inactive) | -1.42% and -12.3% | 3.03% and -8.1% | 2.74% (inactive)
6 | c1ccc2c(c1)CCCC2C1=NCCN1 (configuration not stated) | – | 6.5% and -25.5% | 18.8% and -24.9% | 9.7% (inactive) and 1.83% (inactive)
7 | O=C(O)CN(CCOCCOCCN(CC(=O)O)CC(=O)O)CC(=O)O | – | -9.11% | -9.56% | 0.929% (inactive)
8 | CN=C(NC#N)NCCSCc1nc[nH]c1C | – | 19.1% and 8.99% | 19.5% and 21.3% | 0.49% (inactive) and 5% (inactive)
9 | Fc1ccc(C(c2ccc(F)cc2)N2CCN(C/C=C/c3ccccc3)CC2)cc1 | – | 15.3% | 15.1% | -1.34% (inactive)
10 | Cc1ccc(/C(=C\CN2CCCC2)c2ccccn2)cc1 | – | 7.98% and 15.3% | 14.1% and 15.5% | 3.64% (inactive) and 0.151% (inactive)
11 | CCOC(=O)C1=C(C)NC(C)=C(C(=O)OC)C1c1cccc([N+](=O)[O-])c1 (configuration not stated) | – | -3.59% | -4.4% | 1.63% (inactive)
12 | CCN(CC)CCNC(=O)c1ccc(NC(C)=O)cc1 | – | -2.69% and -11.3% | 6.2% and -12.1% | 5.92% (inactive) and 1.04% (inactive)
13 | NCCCNCCSP(=O)(O)O | – | 11.3% | 15.5% | 2.83% (inactive)
